This note sets out measurements from PubChem BioAssay.

Each structure is given as a SMILES string.

PEG-3, sequence (Q6IN02 whole entry, looked up): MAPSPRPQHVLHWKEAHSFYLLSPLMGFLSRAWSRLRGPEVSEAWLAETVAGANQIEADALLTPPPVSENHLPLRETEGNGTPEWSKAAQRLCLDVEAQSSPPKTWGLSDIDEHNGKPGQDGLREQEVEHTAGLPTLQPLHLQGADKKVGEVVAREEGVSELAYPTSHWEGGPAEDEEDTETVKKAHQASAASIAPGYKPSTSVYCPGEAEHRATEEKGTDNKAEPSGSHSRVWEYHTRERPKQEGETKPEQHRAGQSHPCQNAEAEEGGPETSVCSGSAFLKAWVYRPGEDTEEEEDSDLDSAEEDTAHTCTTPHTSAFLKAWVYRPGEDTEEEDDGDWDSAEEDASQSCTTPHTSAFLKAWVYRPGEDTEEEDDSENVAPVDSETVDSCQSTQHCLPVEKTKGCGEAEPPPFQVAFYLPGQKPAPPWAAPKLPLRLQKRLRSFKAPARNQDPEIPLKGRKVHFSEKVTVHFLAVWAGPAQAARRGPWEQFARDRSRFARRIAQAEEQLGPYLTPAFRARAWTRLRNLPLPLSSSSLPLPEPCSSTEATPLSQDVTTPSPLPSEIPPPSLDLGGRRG

This experiment concerns the target PEG-3 (UniProt Q6IN02). Nature of the experiment: inhibition of PEG-3 promoter-driven reporter – cell-based, HeLa, luciferase, CREF/GAPDH counter-screen panel, dose response (AID 624167). As to conditions: CREF/GAPDH counter-screens; HeLa PEG-Prom luciferase reporter, overnight, run 2, dose range 1, at 100 µM (top of the series) unless noted. On the technique in general: A counterscreen serves to expose hits that act by an unwanted route or on another target.
What is called inhibition is the relative decrease from the control value, in per cent. For the molecule `CC1CCCCN1CCNC(=O)c1ccc2c(=O)n(Cc3ccc(Cl)cc3)c(=S)[nH]c2c1` (centres undefined), the inhibition was determined as 99.1%.
In the case of `CCc1nc(Nc2ccc(N3CCN(C(C)=O)CC3)cc2)c2oc3ccccc3c2n1`, the inhibition stood at 99.9%.
As to `c1cncc(-c2nc(NCC3COc4ccccc4O3)c3ccccc3n2)c1` (centres undefined), the inhibition was 99.8%.
With `N=c1c2c(-c3ccccc3)c(-c3ccccc3)n(Cc3ccccc3)c2ncn1CCO` the figure was 97.6%; with `Oc1cccc(C(Nc2nccs2)c2ccc3cccnc3c2O)c1` (centres undefined), 98.7%; with `CC(=O)c1cccc(NC(=O)c2cccc3c(-c4cccnc4)coc23)c1`, 47%.
For `COc1ccc(NC(=O)N(C)[C@H]2C[C@H]3c4[nH]c5ccc(-c6cccc(C)c6)cc5c4CCN3C[C@H]2[C@H](C)O)cc1`, the inhibition stood at 97.1%.
Next, `CCOC(=O)/C(=C\c1ccccc1)C(=O)CCN1CCOCC1`: 102%; `CCOC(=O)C1CCN(c2cc3c(cc2NC(=O)c2ccccc2OCC)n(C)c(=O)n3C)CC1`: 101%.
`CCCCCCCNC(=O)C1(CC2CC(c3ccccc3)=NO2)CCNCC1` (centres undefined): the inhibition was determined as 98.7%.
Next, `Cc1nn(-c2ccccc2Cl)c(Cl)c1/C=N/Nc1nc2ccccc2s1`: 47.3%.
With `COCCn1c(C)cc(C(=O)CSc2nnc3ccccn23)c1C`, the inhibition came to 94.2%.
Next, `Cc1ccc(-c2cc(C(=O)Nc3nccs3)c3ccccc3n2)c(C)c1`: 56.2%; `CC1=NN(c2cccc(C(=O)O)c2)C(=O)/C1=C\C=C/c1ccccc1`: 99.5% [run 2, dose range 1, at 50 µM].
Regarding `CN(C)CCNc1ccc(CO)c2oc3ccc(O)cc3c(=O)c12`, the inhibition was found to be 101%.
Next, `C[C@@H]1[C@H]2[C@@H]3CC[C@@H](C3)[C@H]2CN[C@H]1c1cn(Cc2ccccc2)c2ccccc12`: 102%; `Cc1ccc(NS(=O)(=O)c2cc3c4c(cccc4c2)C(=O)NC3=O)cc1C`: 66.9%; `CN(C)CCNc1ncnc2c1sc1nc(N3CCOCC3)c3c(c12)CC(C)(C)SC3`: 101%.
Next, `O=S(=O)(CC(CN1CCCCC1)N1CCCCC1)c1ccccc1` (centres undefined): 102%.
Turning to `O=S(=O)(N[C@H]1C[C@@H](NS(=O)(=O)OCC(Cl)(Cl)Cl)C2CCCCC21)OCC(Cl)(Cl)Cl` (some centres undefined), the inhibition came to 101%.
With `CCOc1cc(/C=N/Nc2nc(-c3cccc(S(=O)(=O)N4CCCC4)c3)cs2)ccc1O`, the inhibition worked out at 95.5%.
With `COc1ccc(CCNC(=O)c2cc3c(=O)n4ccccc4nc3n(C3CCCCC3)c2=N)cc1` the figure was 102%; with `CC1=CC(C)[C@H](/C=N/n2c(=O)[nH]c3c([nH]c4ccc(Br)cc43)c2=O)C(C)C1` (some centres undefined), 77.5% [run 2, dose range 1, at 12.5 µM].
On to `CN(C)CCNc1ncnc2c1ncn2[C@H]1CN(Cc2ccc(-c3ccccc3)cc2)C[C@@H](CO)O1`, for which the inhibition turned out to be 101%.
